# In PubChem BioAssay AID1347426 (Functional Genomics Laboratory (NCATS/FGL), 2020):
# The whole screen tested about 31,000 sequences, of which about 1,400 (4.5%) were called active. The sample as a whole holds a higher share of actives than the screen did. Values without a mark were called inactive.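 The calls were made as follows: active = median seed-adjusted z-score above 1 or below -1; inactive = the rest.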
# Assay: Novel Modifiers of Survival Motor Neuron (SMN) Protein: Gene Identification via Genome-wide siRNA Screen;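 also: luminescence tracks full-length SMN protein made from the SMN2 reporter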
# Settings: HEK293T SMN2-luciferase reporter, siRNA knockdown, 72 h; actives lie on both sides
# Outline: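 Each of three siRNAs per gene is reverse-transfected (1 pmol) into reporter HEK293T cells whose luciferase output tracks SMN protein level. After 72 h culture, ONE-Glo luminescence is control-normalized, log10-transformed and MAD-standardized; Common Seed Analysis deprioritizes seed-driven hits.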
row,Sequence,median seed-adjusted z-score
1,CCACAUCAACAGUGCCUUUTT against ACOT11,0.636
2,GCGUAGUUAUAGAAGUAGATT against RBMX2,-0.585
3,CAGUGAAAAGUGACGCGGATT against DZIP1,-0.138
4,GCUUACAUAGCAAAUCUAATT against ST8SIA2,0.516
5,GCGUCGUGGUCAUGAACAATT against PIP5K1C,-0.13
6,CCCUGGCAGCUAGUAGGUUTT against BATF3,0.698
7,GGACCAAGAUGAUCAGAAATT against SAFB,-0.954
8,CCUCAUCAACUCUGACAUATT against LMO2,0
9,GCCGAGGAACAAUCUCUCATT against RASGRP4,0.162
10,CCGGCAAGAUUAUCGAGUATT against HCFC1,1.47 (active)
11,CCUUGAUCCUCGACUGUAATT against COL5A1,-0.00475
12,GGAGGAUCCCAUUAUACUATT against LPA,-0.321
13,CUACCACAAUCAUCGAAAATT against FABP3,-0.0786
14,CCACAAGAGUUCGAACUCATT against ZFX,-0.581
15,AGAGAGUGGUUUUUCCUCCTT against WWP2,-0.685
16,GACAGUCACUGAGCAUAGATT against PKD1L2,-1.17 (active)
17,GGAAAAACCAACCAAGUUATT against RUFY1,0.119
18,GCACCAACCUGACCUGUCATT against CD33,-0.355
19,GCAUCGUGGUGUCAAGUCATT against ZBTB12,0.0993
20,CAAUGAACACUACUAACCATT against IL31RA,0.36
21,GGAUCCUUCUAUACGCAUATT against SLC4A7,0
22,GCAGUACACUACCAACAGATT against ALAS1,-1.15 (active)

row,Sequence,median seed-adjusted z-score
1,CAUGAUCUCCGGCUACCUATT against SLCO2B1,0.289
2,CAAAGUCCAUGGAGUCUUUTT against RASA4,-1.11 (active)
3,CAACGAUAGCUUAUCCCAATT against LPGAT1,0.625
4,GGUUGACAAAUGCAGGAUATT against RIOK2,-0.16
5,GAGAAAAAGCGGAUCAAGATT against GRK6,-0.862
6,CGCUGAAGUUUGUCCCUAATT against SEPX1,-0.0545
7,GGCUGUUUGUGAUGGAUAATT against GALNT2,0.0798
8,GGACGAGAGAUGUACAUUATT against CNGA1,-1.08 (active)
9,CUAUGAAAAUUGCAGGAGATT against GCM2,-0.241
10,GGAACAUAGUCUUCAGGUATT against KIF20A,0.906
11,GAGCUGACCUUGAACGAGATT against CHGB,-1.29 (active)
12,GAAUGGUCCUAUAUCUCAATT against LARP5,-0.144
13,CCCAGGAACUGCUAACGAATT against SETMAR,0.191
14,GAAAGAUUGUACCAGUUGATT against CMPK1,-0.363
15,CGGAUGCACAAGCUAAAUATT against BHLHA15,-0.199
16,AACUUGUAUUCUUAGGUUUTT against SAR1A,0.0213
17,CUCAUGAACUUGCACAACATT against WNT7A,0.0931
18,GCCCACAUGUUUAAGGACATT against KCTD9,1.31 (active)
19,GAUCGACUGCUAGAGAGUATT against DCLK1,0.193
20,CCUACUAUGUGAGCAAUGATT against EEF1G,-0.206
21,GGGAGAUCCUAGAACAAGATT against TAOK1,-0.0533
22,GCAGCAAACUGACGGAGAATT against PCTK3,0

row,Sequence,median seed-adjusted z-score
1,UCACUGAUGUACUACCUAUTT against RPUSD4,-0.0264
2,CCUUUACAAAUAACGGAUATT against NHLRC2,0.548
3,CGAUAUCUUCACCACAUUATT against KCNJ6,-1.6 (active)
4,UCAUCUUCAUCGACCGGAATT against AGPAT1,-1.38 (active)
5,GGGUAACUGUUGAUAACCATT against POGK,0.938
6,GUGCUAAUCUCAAUACCGATT against ZRANB1,-0.347
7,CCAGAAUGCCCAUAUCACATT against RS1,-0.684
8,GCACUUAUAUGACAGCGAATT against SIM1,-0.0177
9,GCAUAUGACUUGUAUUCCUTT against TFB2M,0.206
10,CGAGGACAUUGAUAACGAATT against CCNB2,0.0328
11,GGUUAACCCAGAACGUAAATT against TCP1,-1.02 (active)
12,GCUAUUUGCUGGCUACAAATT against POLR2J3,-5.42 (active)
13,CGCUAUCCCAAUCGCUUUATT against CYB5R1,0
14,CAUUUUAGAUGGGCACAAUTT against GOSR2,-1.25 (active)
15,GAAGAUUGGUGAUCUAGGATT against WNK3,-0.466
16,GUACCAAUACUGAUAAGAATT against SLC9A11,-0.12
17,GAUCGAAUCUUUAAGGUCUTT against EIF2C1,0.215
18,CCUCAUAAGUGUAAGAUAUTT against ZNF799,-1.02 (active)
19,GUUCAUCUCUUGUAAGGAUTT against CABP5,0.372
20,CGCUGUUCAAUGAACUAUATT against GBA2,0.143
21,CCAUUUUAGCUCUAGAAGATT against GSTA4,-0.848
22,CACUACUAAAAACCUAAAATT against EFHD2,0.874

row,Sequence,median seed-adjusted z-score
1,GCAUGGAGCAGAUCGUGUUTT against ITPR3,-1.28 (active)
2,GCCCAUUAAUAUUAUAGGUTT against LAP3,0.0175
3,CCCACUAAAUUUUCGGAAATT against ATAD2,-0.246
4,AGAUUAAGGAUAUGGAUGATT against CHRNA9,-0.454
5,UGAGUUGCCCUGAUUUGAATT against AIF1,-0.0293
6,CCAUCUUAAACUCGCUCUATT against GPR114,0.805
7,CAACAGCGAUUGGAAUGGATT against UGDH,0.674
8,UCAGCUGUAUCGACCAGAATT against MYL7,-1.21 (active)
9,GCACUCUUCUCAUUCACGATT against ATP1B3,-0.225
10,GGAUGGUCGGAUUCUGAAATT against ITPKC,0.218
11,ACAAGGACUAUUACAGAUATT against PLA2G2D,0.361
12,GGCUUCAGGUUAUAGUCAATT against OTX2,-0.00351
13,GCACUGUCUACAUCCCUGATT against RHCG,0.375
14,GGCCUACUGUGGAAUUGGATT against TTC3,-1.17 (active)
15,CUACCAGCCCUACACCAUUTT against CCL1,0.537
16,GCAUCGACCUGAUUCACAATT against AP3B2,-2.45 (active)
17,GAGUCGAACUUUACUGUCUTT against MLL2,-2.11 (active)
18,ACGGUUCGCUGAAAAAGAATT against PITX3,0
19,CAAGUGGGCUGAGUACCAUTT against PHPT1,1.27 (active)
20,CAGCAUUCUUUAUCUCGUATT against FZD3,-0.0208
21,CCAGUACACUUUUGUCUGATT against CDC5L,-0.628
22,CUCUGGGAGUCACGACUUUTT against GPR37L1,-0.0348

row,Sequence,median seed-adjusted z-score
1,CACCUGUACUUAUCCCGAATT against MEGF10,0.622
2,CGAAGUGAGUGAUAACAGUTT against RNF157,0.0197
3,CGAUCAACUCCUUAAAGGATT against FLRT2,-0.00573
4,GAAUCACUCUUUGACAACATT against SLC2A13,-0.0451
5,CCGUCAUGCACUUACCUUUTT against ADCY9,0.269
6,CAAUAGCUGAAAUAAUAGATT against KPNA3,0.383
7,GCUCAAUUGUCGAUCUUUATT against ERO1LB,0.565
8,GCACCUUCGUCUACAAGGATT against PDE6A,1.25 (active)
9,CGUUGCUAGUGCUCACUUATT against FRAG1,-0.554
10,CGAUAUAUGUGAUAUGCGUTT against ZNF740,-0.914
11,AAAUUAGAGUGAACAAGAATT against NFIC,0.72
12,AGAUGUCCAGACCAAGAUATT against CREBL1,-0.348
13,AAAGUGGAUUGCACACAGATT against TGFB1I1,0.887
14,GCACUCGAGUAAUUAGCAATT against DOCK10,-0.201
15,GGAUCGAUAUCAAGAUAUUTT against AVEN,0.184
16,GAGAUUCAAAGAAUAGUAATT against RASSF6,-0.592
17,GGAGCAUAAAGUAGACCGATT against ABCA10,-0.104
18,GGACUUAACGGUAUCCAAATT against PCDHB10,-0.09
19,GGAAUGCUCCAAAAUGGGATT against FKBP1B,-0.561
20,GCAUGAGGUUCACCACCAATT against FIBCD1,-0.0249
